The results in this text go back to PubChem BioAssay AID504725 (Broad Institute, 2011).

The structures appear in SMILES notation. Potency and affinity values are given separately. The source made the active and inactive calls. Entries that show only a call come without a potency. The rule behind the calls is not given here.

The target in the assay is KSHV LANA C-terminal domain (residues 932-1162) binding to LBS DNA (UniProt O40947). Briefly: inhibitors of C-LANA binding to LBS DNA, dose response, biochemical, fluorescence polarization, cherry-picked samples (AID 504725). Particulars: MBP-C-LANA / FAM-LBS DNA fluorescence polarization, percent change from plate compound-well median; series mostly up to 35 µM. Background: In fluorescence polarisation assays a small probe gives low polarisation when free and higher when bound to something large.
Take `Cc1ccc(CSc2ncnc3onc(C)c23)cc1`: the compound was called inactive.
For `O=C(O)c1ccccc1NC(=O)c1cc(-c2ccccc2)nc2ccccc12`, the outcome was inactive.
As to `COC(=O)\C(C(C)=O)=C(/C=C/C=C/C=C/N(C)C)N(C)C`, the compound was classed as inactive.
Take `CCN(C(=O)COC(=O)CCCOc1ccc(Cl)cc1C)c1c(N)n(Cc2ccccc2)c(=O)[nH]c1=O`: the result was inactive.
In the case of `Cn1c2ccccc2c2cnn(CC(=O)Nc3cccc(F)c3)c(=O)c21`, the result was inactive.
For `CC(C)N(Cc1ccccc1)C(=O)Cn1c(=O)cnc2ccccc21`, the result was inactive.
On to `O=C(c1ccc2c(c1)CCN2S(=O)(=O)c1ccccc1)N1CCN(c2ccc(F)cc2)CC1`, for which the compound was classed as inactive.
`Nc1ccc2c(O)cc(S(=O)(=O)O)cc2c1`: the result was inactive.
Under `O=C1c2ccccc2C(=O)N1Cc1ccc2c(c1)OCO2` stands “inactive”.
In the case of `Cc1cc(C)n(CC(=O)NNC(=O)CC(C)c2ccccc2)n1` (stereo not drawn), the compound was called inactive.
As for `Cc1cc(NS(=O)(=O)c2ccc(Nc3nc(-c4sc(N)nc4C)cs3)cc2)no1`, the outcome was inactive.
In the case of `C=CCNC(=O)c1cn(CC)c2cc(N3CCN(C(=O)c4ccco4)CC3)c(F)cc2c1=O`, the compound was called inactive.
For the compound `CC(Sc1nc2ccccc2s1)C(=O)Nc1nnc(C(C)C)s1` (stereo not drawn), the call was inactive.
Consider `CCOC(=O)C1=C(COC(=O)c2ccc([N+](=O)[O-])s2)NC(=O)NC1C` (stereo not drawn), for which the compound was called inactive.
For `Nc1cc(N)nc(SCC(=O)N2CCCCC2)n1`, the call was inactive.
For the compound `O=C(O)C1C2C=CC(CC2)C1C(=O)O` (stereo not drawn), the result was inactive.
On to `O=C1CCCC2=C1C(c1ccc(O)c(O)c1)Nc1ccc3ncccc3c12` (stereo not drawn), for which the result was inactive.
Turning to `Fc1ccc(-c2cc(C(F)(F)F)nc(-n3cc(Cl)cn3)n2)cc1`, the compound was called inactive.
Turning to `Nc1nnc(CC(=O)N/N=C/c2cc([N+](=O)[O-])cc(Br)c2O)s1`, the compound was called inactive.
As to `Cc1cc(C(F)(F)F)c2c(N)c(C(=O)Nc3cc(C)on3)sc2n1`, the result was inactive.
Take `CCOC(=O)c1c(C)n(C)c2ccc(OCCN(C)C)cc12`: the call was inactive.
As for `O=C(CN1CC[C@@]2(O)CCCC[C@H]2[C@@H]1c1ccc(F)cc1)NCc1ccco1`, the call was inactive.
With `Cc1ccc(N2CC(C(=O)Nc3nnc(SCC(=O)Nc4nc(C)cs4)s3)CC2=O)cc1` (stereo not drawn), the call was inactive.
As for `CC(C)=C[C@@H]1C[C@H](C)[C@H]2CC[C@H](C)c3c(O[C@@H]4O[C@@H](C)[C@@H](O)[C@@H](O)[C@@H]4O)c(O)c(C)c1c32`, the call was inactive.
Under `CCOC(=O)C1=C(O)/C(=C/c2cc(C)n(-c3ccccc3)c2C)N=C1C` stands “inactive”.
For `COc1cccc(/C=N/NC(=O)C(=O)NCc2cccnc2)c1O`, the result was inactive.
The same measure for `CN(C)C(=O)c1ccc(NC(=O)COC(=O)C2(c3ccccc3)CCCC2)cc1`: “inactive”; for `O=C(COC(=O)c1ccc([N+](=O)[O-])o1)NCCCc1ccccc1`: “inactive”; for `C/C(=N/NC(=O)c1cc(O)c(O)c(O)c1)c1ccc([N+](=O)[O-])cc1`: “inactive”.
The same measure for `Cc1cc(C)n2nc(C(=O)OC(C)C(=O)c3cc(C)c(C)cc3C)nc2n1` (stereo not drawn): “inactive”.
Under `CCN(Cc1ccccc1)C(=O)c1cccc(S(=O)(=O)N2CCN(Cc3ccccc3)CC2)c1` stands “inactive”.
Turning to `Cc1nnc(NC(=O)CN2C(=O)NC3(CCCC3)C2=O)s1`, the result was inactive.
`CCc1noc(C)c1C(=O)N1CCCC(N2CCN(c3ccc(F)cc3)CC2)C1` (stereo not drawn): the outcome was inactive.
The same measure for `NC1=NC[C@@H](Cc2ccc(O)cc2)N1CCc1cc(C(F)(F)F)cc(C(F)(F)F)c1`: “inactive”.
Under `COc1ccc(NS(=O)(=O)c2ccc(C)c(C(=O)N(C)Cc3ccc(OC)cc3OC)c2)cc1` stands “inactive”.
As for `COc1cccc2[nH]c(C(=O)NC(C)c3ccccc3)cc12` (stereo not drawn), the compound was called inactive.
Turning to `CCn1c(-c2ccc([N+](=O)[O-])cc2)n[nH]c1=S`, the compound was classed as inactive.
Under `COc1ccccc1N1CCN(S(=O)(=O)c2c(C)[nH]c(C)c2C(=O)N2CCCC2)CC1` stands “inactive”.
